Activity calls are given as the source filed them.

The test system of assay [1] is Plasmodium falciparum Sir2 (PF13_0152, Sir2A). As to the kind of experiment: Plasmodium falciparum Sir2A binding compounds – biochemical, small-molecule microarray, 635 nm fluorescence, primary screen (AID 1098).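 Further: score merges spot fluorescence intensity with its signal-to-noise ratio.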 The following applies: fluorescence 635 nm, higher = more signal.
Assay [2] in a line: probe aDKK1 binding to arrayed compounds – biochemical, biotinylated probe, 635/667 nm fluorescence, primary screen (AID 1099).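 Further: score merges 667nm spot fluorescence with signal to noise across triplicate slides.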 The following applies: small-molecule microarray, higher = more signal.
Assay [3] in a line: probe aCHRDL2 binding to arrayed compounds – biochemical, biotinylated probe, 635/667 nm fluorescence, primary screen (AID 1100). The following applies: small-molecule microarray, higher = more signal.
The nature of assay [4]: change in splice reporter luminescence, either direction, cell-based, HEK293, spliceosome inhibition project, primary screen (AID 1101).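 Further: HEK293 cells carrying a splicing-competent luciferase reporter gene; test concentration not given here.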 The following applies: HEK293 splicing luciferase reporter, 24 h, higher = more signal, called active from +8 up or from −8 down.
Assay [5] has as its target Fibroblast growth factor 10 (Homo sapiens) (UniProt O15520). The assay is described as follows: compounds binding fibroblast growth factor 10 – biochemical, small-molecule microarray, 635 nm fluorescence, primary screen (AID 1102). As to conditions: FGF10 binding, fluorescence 635 nm, higher = more signal.
The test system of assay [6] is glycogen synthase kinase-3 (GSK3A per assay name; protocol says GSK3B). The assay is described as follows: compounds binding glycogen synthase kinase-3 – biochemical, small-molecule microarray, 635 nm fluorescence, GSK3A, primary screen (AID 1103). Further: the record names both GSK3A and GSK3B. The following applies: fluorescence 635 nm, higher = more signal.
Assay [7] has as its target Epidermal growth factor receptor (Homo sapiens) (UniProt P00533). As to the kind of experiment: compounds binding epidermal growth factor receptor – biochemical, small-molecule microarray, 635 nm fluorescence, primary screen (AID 1104).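 Further: score merges 667 nm emission intensity with spot signal to noise over triplicate slides.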 The following applies: EGFR binding, higher = more signal.
In assay [8] the target is Follistatin-related protein 3 (Homo sapiens) (UniProt O95633). As to the kind of experiment: compounds binding follistatin-related protein 3 – biochemical, small-molecule microarray, 635 nm fluorescence, primary screen (AID 1105).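 Further: score merges emission near 667 nm and signal to noise per printed spot across three slides.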 The following applies: FSTL3 binding, higher = more signal.
For assay [9], the target named is Dickkopf-related protein 1 (Homo sapiens) (UniProt O94907). The assay is described as follows: small molecules binding DKK1 protein – biochemical, small-molecule microarray, 635 nm fluorescence scan, primary screen (AID 1106).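 Further: score merges emission near 667 nm with signal to noise over three replicate slides.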 As to conditions: higher = more signal.
The test system of assay [10] is Inhibin beta A chain (activin A). As to the kind of experiment: small molecules binding activin A – biochemical, small-molecule microarray, 635 nm fluorescence scan, primary screen (AID 1107).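 Further: mouse activin A protein probed at 4.33 µg/mL on printed slides; score merges bound-protein fluorescence near 667 nm with spot signal-to-noise.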 As to conditions: INHBA, higher = more signal.
Assay [11] relates to Human papillomavirus type 1a protein E7 (residues 44-93). As to the kind of experiment: small molecules binding HPV E7 44-93 – biochemical, small-molecule microarray, residues 44-93, 635 nm fluorescence, primary screen (AID 1108).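 Further: E7 fragment applied at 1 µg/mL in TBST for 1 h at 4 C; score combines spot fluorescence with its signal to noise ratio.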 As to conditions: fluorescence 635 nm, higher = more signal.
A short description of assay [12]: hepatitis C replication reporter changes, two-sided – Huh7 cells, luciferase reporter, HCV replication inhibitor project, primary screen (AID 1109).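 Further: huh7 hepatoma cells harbouring a luciferase neomycin HCV replicon reporter; luciferase luminescence as measure of HCV replicon replication; test concentration not given here.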 The following applies: Huh7 HCV replicon luciferase reporter, 48 h; higher = more signal. For orientation: A reporter such as luciferase makes a cellular process visible.
The target in assay [13] is Left-right determination factor 2 (Homo sapiens) (UniProt O00292). As to the kind of experiment: small molecules binding LEFTY2 protein – biochemical, small-molecule microarray, 635 nm fluorescence scan, primary screen (AID 1110). The following applies: higher = more signal.
Assay [14] concerns the target Calmodulin-1 (Homo sapiens) (UniProt P0DP23). As to the kind of experiment: small molecules binding calmodulin-1 with EGTA – biochemical, small-molecule microarray, Cy5-labelled CALM1, profiling panel (AID 1111).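 Further: labelled calmodulin applied in Tris saline Tween buffer holding calcium plus EGTA and DTT.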 As to conditions: Cy5-CALM1 binding fluorescence, higher = more signal.
Assay [15] has the same target. The assay is described as follows: small molecules binding Ca-loaded calmodulin-1 – biochemical, small-molecule microarray, Cy5-labelled CALM1, plus calcium, artefact control for SMM control-protein annotation, profiling panel (AID 1112).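 Further: score merges spot fluorescence with signal to noise from triplicate slides.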 The following applies: Cy5-CALM1 binding fluorescence, higher = more signal.
Assay [16] can be described thus: probe aWnt5a binding to arrayed compounds – biochemical, biotinylated probe, 635/667 nm fluorescence, primary screen (AID 1113).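 Further: score merges 667 nm fluorescence intensity with signal-to-noise per printed feature.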 The following applies: small-molecule microarray, higher = more signal.
Assay [17] in a line: probe aShh binding to arrayed compounds – biochemical, biotinylated probe, 635/667 nm fluorescence, primary screen (AID 1114).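 Further: probe is biotin-labelled aShh protein from a stem cell growth factor screen; measures binding of labelled protein to compounds printed on the slide; score merges feature fluorescence at 667 nm with signal-to-noise.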 The following applies: small-molecule microarray, higher = more signal.
Assay [18] in a line: probe aNog binding to arrayed compounds – biochemical, biotinylated probe, 635/667 nm fluorescence, primary screen (AID 1115).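 Further: probe is biotinylated aNog protein used at 0.15 µg/mL for 1 h at 4 C; z-score combines 667 nm fluorescence of each spot with its signal to noise.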 As to conditions: small-molecule microarray, higher = more signal.
Assay [19] deals with Torsin-1A-interacting protein 1 (Homo sapiens) (UniProt Q5JTV8). As to the kind of experiment: compound microarray binding of lysate hLAP1 – cell lysate, small-molecule microarray, COS7 lysate, 635/667 nm fluorescence, primary screen (AID 1116). As to conditions: 635 nm fluorescence, higher = more signal.
Assay [20] addresses Alpha-bungarotoxin (Bungarus multicinctus) (UniProt P60615). The assay is described as follows: compounds binding labelled alpha-BTX control protein – biochemical, small-molecule microarray, Alexa647 label, 635/667 nm fluorescence, artefact control for SMM control protein annotation, profiling panel (AID 1117). As to conditions: alpha-BTX-A647 binding fluorescence, higher = more signal.

Sequence of Epidermal growth factor receptor (Homo sapiens) (P00533 whole entry, looked up): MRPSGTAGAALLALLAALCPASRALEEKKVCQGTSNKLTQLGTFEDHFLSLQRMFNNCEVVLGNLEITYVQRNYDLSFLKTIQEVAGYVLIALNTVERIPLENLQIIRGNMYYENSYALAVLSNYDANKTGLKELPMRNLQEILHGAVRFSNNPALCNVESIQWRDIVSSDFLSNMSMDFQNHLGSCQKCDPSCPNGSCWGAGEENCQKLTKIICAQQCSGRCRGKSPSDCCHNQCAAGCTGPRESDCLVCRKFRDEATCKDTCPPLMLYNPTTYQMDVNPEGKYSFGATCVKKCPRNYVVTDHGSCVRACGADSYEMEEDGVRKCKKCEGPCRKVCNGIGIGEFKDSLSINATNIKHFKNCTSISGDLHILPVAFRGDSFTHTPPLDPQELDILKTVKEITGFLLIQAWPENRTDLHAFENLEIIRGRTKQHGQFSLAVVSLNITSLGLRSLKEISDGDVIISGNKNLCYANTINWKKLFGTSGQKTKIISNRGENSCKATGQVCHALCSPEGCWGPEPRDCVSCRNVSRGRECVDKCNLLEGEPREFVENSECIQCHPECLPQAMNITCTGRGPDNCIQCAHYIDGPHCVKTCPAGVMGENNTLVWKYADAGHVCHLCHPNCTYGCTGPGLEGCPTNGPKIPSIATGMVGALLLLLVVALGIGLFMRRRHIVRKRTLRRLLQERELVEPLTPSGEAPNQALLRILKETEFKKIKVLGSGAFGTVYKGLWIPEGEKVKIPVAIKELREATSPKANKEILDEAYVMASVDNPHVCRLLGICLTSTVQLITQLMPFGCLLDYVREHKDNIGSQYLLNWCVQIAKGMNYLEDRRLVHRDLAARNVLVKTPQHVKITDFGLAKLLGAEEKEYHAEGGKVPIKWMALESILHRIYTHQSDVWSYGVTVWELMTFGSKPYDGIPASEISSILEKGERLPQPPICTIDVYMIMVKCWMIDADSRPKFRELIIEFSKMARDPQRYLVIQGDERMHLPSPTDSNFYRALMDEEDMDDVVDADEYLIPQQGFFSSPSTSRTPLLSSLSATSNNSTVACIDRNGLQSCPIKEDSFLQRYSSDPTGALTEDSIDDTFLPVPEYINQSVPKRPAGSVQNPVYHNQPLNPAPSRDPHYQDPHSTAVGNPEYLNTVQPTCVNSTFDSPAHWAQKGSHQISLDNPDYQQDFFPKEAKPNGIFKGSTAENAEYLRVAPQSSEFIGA
Sequence of Follistatin-related protein 3 (Homo sapiens) (O95633 whole entry, looked up): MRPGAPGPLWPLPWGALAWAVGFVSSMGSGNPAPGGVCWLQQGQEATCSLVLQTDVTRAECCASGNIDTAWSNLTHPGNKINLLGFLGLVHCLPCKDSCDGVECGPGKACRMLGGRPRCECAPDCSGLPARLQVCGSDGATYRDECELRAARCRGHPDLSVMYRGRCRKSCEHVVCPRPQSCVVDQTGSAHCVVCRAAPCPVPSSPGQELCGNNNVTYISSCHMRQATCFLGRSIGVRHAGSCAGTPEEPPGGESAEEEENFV
Sequence of Fibroblast growth factor 10 (Homo sapiens) (O15520 whole entry, looked up): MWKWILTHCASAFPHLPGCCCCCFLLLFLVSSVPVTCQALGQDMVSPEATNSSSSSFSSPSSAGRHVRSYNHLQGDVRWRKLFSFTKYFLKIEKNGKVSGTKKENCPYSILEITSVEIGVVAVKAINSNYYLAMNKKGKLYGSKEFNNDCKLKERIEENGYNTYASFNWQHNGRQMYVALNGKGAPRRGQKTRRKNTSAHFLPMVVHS
Sequence of Torsin-1A-interacting protein 1 (Homo sapiens) (Q5JTV8 whole entry, looked up): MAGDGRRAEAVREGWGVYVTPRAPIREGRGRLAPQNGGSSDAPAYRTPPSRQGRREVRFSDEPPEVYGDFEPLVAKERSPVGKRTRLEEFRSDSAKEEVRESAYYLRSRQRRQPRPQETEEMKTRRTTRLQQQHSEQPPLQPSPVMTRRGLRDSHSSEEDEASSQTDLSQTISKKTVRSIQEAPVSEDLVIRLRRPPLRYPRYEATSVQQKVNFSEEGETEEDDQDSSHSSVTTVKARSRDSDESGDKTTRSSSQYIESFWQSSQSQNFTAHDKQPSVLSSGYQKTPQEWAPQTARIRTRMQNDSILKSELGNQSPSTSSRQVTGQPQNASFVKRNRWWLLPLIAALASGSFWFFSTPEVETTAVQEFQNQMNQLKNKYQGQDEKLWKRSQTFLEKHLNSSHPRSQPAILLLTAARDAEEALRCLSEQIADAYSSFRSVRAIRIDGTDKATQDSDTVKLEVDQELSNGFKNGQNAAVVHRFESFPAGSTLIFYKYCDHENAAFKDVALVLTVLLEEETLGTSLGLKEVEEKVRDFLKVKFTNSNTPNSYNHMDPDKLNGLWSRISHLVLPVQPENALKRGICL
Sequence of Left-right determination factor 2 (Homo sapiens) (O00292 whole entry, looked up): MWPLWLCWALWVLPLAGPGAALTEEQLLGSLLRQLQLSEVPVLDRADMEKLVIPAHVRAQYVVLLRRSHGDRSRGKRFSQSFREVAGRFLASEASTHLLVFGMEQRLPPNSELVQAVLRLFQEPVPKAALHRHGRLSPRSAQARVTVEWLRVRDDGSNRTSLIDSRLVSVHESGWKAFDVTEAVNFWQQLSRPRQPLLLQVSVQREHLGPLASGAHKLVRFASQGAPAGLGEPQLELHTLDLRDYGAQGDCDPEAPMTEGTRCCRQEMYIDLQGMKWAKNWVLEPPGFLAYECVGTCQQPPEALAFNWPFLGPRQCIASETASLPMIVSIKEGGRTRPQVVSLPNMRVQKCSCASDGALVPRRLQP
Sequence of Alpha-bungarotoxin (Bungarus multicinctus) (P60615 whole entry, looked up): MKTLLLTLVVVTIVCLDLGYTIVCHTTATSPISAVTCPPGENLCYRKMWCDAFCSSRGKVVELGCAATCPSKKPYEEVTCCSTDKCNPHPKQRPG
Sequence of Dickkopf-related protein 1 (Homo sapiens) (O94907 whole entry, looked up): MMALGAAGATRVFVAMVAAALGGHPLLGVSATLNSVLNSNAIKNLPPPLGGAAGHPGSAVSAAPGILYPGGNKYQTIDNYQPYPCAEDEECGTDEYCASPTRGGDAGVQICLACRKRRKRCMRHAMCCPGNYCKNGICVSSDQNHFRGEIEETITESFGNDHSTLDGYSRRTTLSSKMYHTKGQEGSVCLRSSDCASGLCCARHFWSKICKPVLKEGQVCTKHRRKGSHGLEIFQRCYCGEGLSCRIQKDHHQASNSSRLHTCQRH

In the case of `COc1ccc([Si](C)(C)[C@H]2[C@H](CC(=O)N(CCO)Cc3ccccc3)O[C@@]3(C(=O)N(c4ccccc4)c4ccccc43)[C@@H]2C)cc1`, the composite z-score in [1] was 0.717; in [2], -0.202; in assay [3], -0.0698; in [5] it was 0.889; in [6] it was 0.289; in assay [7], 0.686. Besides, the composite z-score in assay [8] was 1.09; in assay [9], 0.415; in assay [10], 0.841; in assay [11] it was 1.32; in assay [13], 0.753; in assay [14] it was 0.503. For the same molecule, the composite z-score in [15] was -0.0244; in assay [16], -0.104; in assay [17] it was 0.0022; in assay [18], -0.519; in [19], 0.105; in assay [20], 1.17. Moreover, the z-score in [4] was -1.5 (inactive); in assay [12], -5.19.

With `COc1c(C)cc(-c2nc(-c3ccccc3)c3c(c2C)CO[Si]3(C(C)C)C(C)C)cc1C`, the composite z-score in [1] is -0.186; in assay [2], -0.141; in assay [3], 0.0757; in [5] it was 0.295; in [6] it was 0.324; in [7], 0.387. Further, the composite z-score is 0.338 in assay [8]; 0.305 in assay [9]; 0.698 in assay [10]; 0.0725 in assay [11]; 0.513 in assay [13]; 0.0032 in assay [14]. Also, the composite z-score was 0.154 in assay [15]; -0.0478 in [16]; -0.0769 in assay [17]; 0.239 in assay [18]; -0.0032 in assay [19]; -0.0073 in assay [20]. Besides, the z-score in assay [4] is -0.394 (inactive); in assay [12], -0.77.

For `C=C1C(=O)C=C2CN(C(=O)c3ccccc3)[C@@](Cc3ccc(F)cc3)(C(=O)OC)[C@@H]12`, the composite z-score is 0.641 in assay [1]; 1.16 in [2]; 1.21 in assay [3]; 0.941 in assay [5]; 1.2 in assay [6]; -0.0735 in [7]. For the same molecule, the composite z-score in assay [8] is 1.06; in assay [9], -0.519; in assay [10], 1.05; in assay [11], 1.39; in assay [13], -0.406; in [14] it was 2.19. The composite z-score is 1.08 in assay [15]; 0.177 in assay [16]; -0.0626 in assay [17]; 1.99 in assay [18]; 0.952 in assay [19]; 1.85 in assay [20]. The z-score in assay [4] was -0.756 (inactive); in assay [12] it was -3.68.

In the case of `CC1C2C(CCCO)=CC(C3C(=O)N(C(N)=O)C(=O)C23)N1Cc1cccc(OC(F)(F)F)c1` (stereo not given), the composite z-score in [1] was 0.174; in [2], -0.0132; in assay [3], -0.311; in assay [5] it was 0.646; in assay [6], 0.719; in [7] it was 0.177. Also, the composite z-score in assay [8] was 0.101; in assay [9], -0.26; in assay [10], -0.055; in assay [11], 0.0396; in assay [13] it was 0.246; in assay [14], 0.366. For the same molecule, the composite z-score in assay [15] is 0.41; in [16], -0.096; in assay [17], 0.13; in assay [18], 0.528; in assay [19], 1.26; in [20], 1.32. Moreover, the z-score was -0.586 (inactive) in assay [4] and -1.07 in assay [12].

As to `COc1ccc(CCNC(=O)[C@@]2(C)c3ccccc3C(=O)N(Cc3ccc(OC(F)(F)F)cc3)[C@H]2c2ccc(CO)cc2)cc1`, the composite z-score in assay [1] is 0.738; in assay [2], 0.781; in assay [3], -0.325; in [5], 1.19; in assay [6] it was 1.3; in assay [7] it was 0.743. Further, the composite z-score was 0.286 in [8]; 1 in assay [9]; -0.307 in assay [10]; 1.06 in assay [11]; 0.243 in [13]; -0.717 in [14]. The composite z-score is -0.944 in [15]; 0.0148 in assay [16]; 0.0181 in [17]; -0.737 in [18]; 0.986 in assay [19]; 1.04 in assay [20]. Besides, the z-score in [4] was -0.383 (inactive); in [12], -1.84.

(Values after PubChem BioAssay.)
